# Source: PubChem BioAssay (NCATS)
# Inconclusive results are not listed. Entries that show only a call come without a potency. Values without a mark were called inactive. Activity calls are given as the source filed them. Calls follow the shape of the dose curve; as a rule, active = well fitted cell-killing curve with a large enough effect; inconclusive = small, poorly fitted or top-dose-only effect, or effect the other way; inactive = no such curve, though single readings can be large or run the other way.
# Test: Viability qHTS for spleen associated tyrosine kinase inhibitor (SYKi) naive MV4-11 cells (AID 1963823); also: nearly all actives have a fitted effect of over 40% in size
# Settings: MV4-11 AML viability, CellTiter-Glo luminescence, 72 h; series mostly up to 45 µM
# How it was run: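 qHTS, SYK inhibitor-naive MV4-11; 500 cells/well; 72 hr compound exposure, 37 C; CellTiter-Glo added, 10 min RT; luminescence read.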
# Potency is read from the fitted curve at half-maximal effect.
Structure (SMILES),Potency,viability (% of control)
Nc1ncnc2c1c(-c1ccc(Oc3ccccc3)cc1)cn2C1CCCC1,0.366 µM (active),
COc1cc(/C=C/C(=O)O)ccc1O[C@@H]1O[C@H](CO)[C@@H](O)[C@H](O)[C@H]1O[C@@H]1OC[C@](O)(CO)[C@H]1O,inactive,
CN(C)CCCn1cc(C2=C(c3c[nH]c4ccccc34)C(=O)NC2=O)c2ccccc21,0.0731 µM (active),
CC/C=C\[C@H](O)[C@H](O)C1=C(C)C(=O)[C@]2(O1)C(=O)N[C@@](OC)(C(=O)c1ccccc1)[C@@H]2O,inactive,
CCCCOc1ccc(-c2cncc(C(=O)NCc3cccnc3N3CCOCC3)c2)cc1Cl,18.4 µM (active),
CC1CC(O)CC(C)(C)C1(O)CCO (stereo not given),inactive,
C/C(=C\CCC(C)(C)O)CCO[C@@H]1O[C@H](CO[C@@H]2O[C@@H](C)[C@H](O)[C@@H](O)[C@H]2O)[C@@H](O)[C@H](O)[C@H]1O,inactive,
COC(=O)CC1(O)C(=O)Nc2ccccc21 (stereo not given),inactive,
O=C(Nc1ccc(Cl)cc1)C1CCCN(C(=O)c2cccc(-c3ccco3)c2)C1 (stereo not given),8.2 µM (active),
CC1=CC(=O)C[C@H]2[C@@H]1CC[C@@H](C)[C@]21CO[C@H](c2ccoc2)C1=O,inactive,
CO[C@@H]1CC(OC2CCC3(C)C(CCC45CCC(C6=CC(=O)OC6)C(C)(CCC43)C5=O)C2)O[C@H](C)[C@@H]1O[C@@H]1O[C@H](CO[C@@H]2O[C@H](CO)[C@@H](O)[C@H](O)[C@H]2O)[C@@H](O)[C@H](O)[C@H]1O (stereo not given in full),0.873 µM (active),
[N-]=[N+]=N[C@]1(CO)O[C@@H](n2ccc(=O)[nH]c2=O)[C@@H](O)[C@@H]1O,inactive,
C=C1[C@@H](OC(C)=O)CC[C@@]2(C)[C@@H](OC(C)=O)[C@H](OC(C)=O)C3=C(C)C[C@H](OC(=O)C(C)CC)[C@@H]([C@@H](OC(C)=O)[C@H]12)C3(C)C (stereo not given in full),1.53 µM (active),
COc1cc(C(=O)OC[C@@]2(O)CO[C@@H](O[C@H]3[C@H](Oc4ccc(C(=O)O)cc4OC)O[C@H](CO)[C@@H](O)[C@@H]3O)[C@@H]2O)ccc1O,inactive,
C/C(CO)=C1/CCC23COC(C2)C(O)(C(=O)O)CCC13 (stereo not given),inactive,
C=C1C(=O)O[C@@H]2[C@H]1CC[C@H](C)[C@]1(CCC(=O)O1)C2(C)O (stereo not given in full),16.4 µM (active),
C=C1C[C@H](O)[C@@H](O)[C@@]2(C)C1[C@@H](O)[C@H]1OC(=O)C3[C@@H](C)[C@@H](O)[C@H](O)C2[C@]31C (stereo not given in full),inactive,
C[C@@H]1O[C@@H](O[C@H]2[C@H](OC(=O)[C@]34CCC(C)(C)C[C@H]3C3=CCC5[C@@]6(C)C[C@@H](O)[C@@H](O[C@@H]7O[C@H](CO)[C@@H](O)[C@H](O)[C@H]7O)[C@@](C)(CO)C6[C@H](O)C[C@@]5(C)[C@]3(C)CC4)OC[C@H](O)[C@@H]2O)[C@H](O)[C@H](O[C@@H]2OC[C@](O)(CO)[C@H]2O)[C@H]1O[C@@H]1OC[C@@H](O)[C@H](O[C@H]2O[C@H](C)[C@@H](O)[C@H](O)[C@@H]2O)[C@H]1O (stereo not given in full),,80.1% [at 9.25 µM]
C=CC(C)(O)CC/C=C(\C)C(=O)O[C@@H]1[C@@H](O)[C@H](OC(C)(C=C)CC/C=C(\C)C(=O)O[C@@H]2O[C@H](CO)[C@@H](O)[C@H](O)[C@H]2O)O[C@H](CO)[C@H]1OC(=O)/C(C)=C/CCC(C)(O)C=C (stereo not given in full),,87.6% [at 9.25 µM]
CC(=O)NCCCCn1c2c(c3ccccc31)C(=O)NCC2,inactive,
COc1c(OC2OC(CO)C(O)C(O)C2O)ccc(O)c1C(=O)OCc1ccccc1O[C@@H]1O[C@H](CO)[C@@H](O)[C@H](O)[C@H]1O (stereo not given in full),inactive,
CC1(C)CCCC2(C)C1CC=C1C(=O)OC(O)C12O (stereo not given),inactive,
C/C=C(/C)C(=O)O[C@H]1C=C(CO)C(=O)[C@H](OC(=O)/C(C)=C/CO)[C@H]1C(C)C,2.02 µM (active),
CC1(C)CC[C@]23CO[C@@]4(CCC5[C@@]6(C)CC[C@H](O[C@@H]7OC[C@H](O[C@@H]8O[C@H](CO)[C@@H](O)[C@H](O)[C@H]8O[C@@H]8OC[C@@H](O)[C@H](O)[C@H]8O)[C@H](O)[C@H]7O[C@@H]7O[C@H](CO)[C@@H](O)[C@H](O)[C@H]7O)[C@@](C)(CO)C6CC[C@@]5(C)[C@]4(C)C[C@H]2O)[C@@H]3C1 (stereo not given in full),2.19 µM (active),
O=S(=O)(c1cccc2ccccc12)n1ccc2ccc(N3CCN4CCCC4C3)cc21 (stereo not given),23.1 µM (active),
